# Measurements: PubChem BioAssay (NCATS)
# Results filed as inconclusive are left out. Active and inactive are the calls of the source. Calls come from the whole dose curve; as a rule, active = well fitted curve in the direction sought with a large enough effect; inconclusive = small, poorly fitted or top-dose-only effect, or another doubt; inactive = no such curve, though single readings can be large; an effect the other way counts as inactive or inconclusive.
# Target: DNA repair nuclease/redox regulator APEX1 (Homo sapiens) (UniProt P27695)
# Assay: qHTS Validation Assay for Inhibitors of the Human Apurinic/apyrimidinic Endonuclease 1 (APE1) (AID 1705;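 note: TAMRA fluorescence gain over two minutes as APE1 cuts a quenched THF abasic duplex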)
# Conditions: purified APE1 endonuclease activity, fluorescence, titration; series mostly up to 57.1 µM
# Outline: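 Activity read as rising fluorescence (598 nm emission, 525 nm excitation) from incision of a TAMRA/BHQ-2 duplex carrying a THF abasic site (50 nM). Compound and enzyme sat 15 min at RT before substrate start; signal change between first and third 60-s reads.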
# Chain of DNA repair nuclease/redox regulator APEX1 (Homo sapiens) (P27695 whole entry, looked up): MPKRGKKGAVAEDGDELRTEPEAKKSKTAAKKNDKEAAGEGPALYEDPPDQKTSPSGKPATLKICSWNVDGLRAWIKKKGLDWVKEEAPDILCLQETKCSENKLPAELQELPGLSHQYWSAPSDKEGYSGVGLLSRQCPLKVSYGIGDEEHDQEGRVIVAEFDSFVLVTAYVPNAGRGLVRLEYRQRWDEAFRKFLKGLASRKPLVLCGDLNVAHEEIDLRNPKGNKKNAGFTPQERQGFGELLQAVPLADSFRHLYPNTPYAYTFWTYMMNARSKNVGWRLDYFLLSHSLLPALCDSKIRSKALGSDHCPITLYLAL
row,Compound,Potency
1,CC(C)[C@@]1(NC(=O)[C@@H]2C[C@@H]3c4cccc5[nH]cc(c45)C[C@H]3N(C)C2)O[C@@]2(O)C3CCCN3C(=O)[C@H](Cc3ccccc3)N2C1=O (some centres undefined),inactive
2,CNCC[C@@H](Oc1ccc(C(F)(F)F)cc1)c1ccccc1,inactive
3,C[C@]12CC[C@H](O)CC1=CCC1C2CC[C@]2(C)C(=O)CC[C@@H]12 (some centres undefined),inactive
4,CCCN1CCc2cccc3c2C1Cc1ccc(O)c(O)c1-3 (centres undefined),inactive

# System: not listed separately
# Assay: Counterscreen for APE1 Inhibitors: Fluorescent Dye Displacement Validation Assay (AID 1707)
# Conditions: fluorescent dye displacement from DNA; series mostly up to 57.1 µM
# Outline: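 Assay buffer: Tris-HCl pH7.5 with 50mM NaCl, 2 mM MgCl2, 0.01% Tween-20. Dye 250 nM, duplex 50 nM final. Readout: decrease in ThO endpoint fluorescence, 480 nm excitation, 540 nm emission.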
row,Compound,outcome
1,CC(C)[C@@]1(NC(=O)[C@@H]2C[C@@H]3c4cccc5[nH]cc(c45)C[C@H]3N(C)C2)O[C@@]2(O)C3CCCN3C(=O)[C@H](Cc3ccccc3)N2C1=O (some centres undefined),inactive
2,C[C@]12CC[C@H](O)CC1=CCC1C2CC[C@]2(C)C(=O)CC[C@@H]12 (some centres undefined),inactive
3,CCCN1CCc2cccc3c2C1Cc1ccc(O)c(O)c1-3 (centres undefined),inactive

# Target: Endonuclease 4 (Escherichia coli (strain K12)) (UniProt P0A6C1)
# Assay: Counterscreen for APE1 Inhibitors: qHTS Validation Assay for Inhibitors of Endonuclease IV (AID 1708)
# Conditions: E. coli endonuclease IV, DNA cleavage fluorescence; series mostly up to 57.1 µM
# Outline: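 Concentration-response counterscreen run identically to the APE1 assay: 15 min room-temperature preincubation of 2 nM enzyme with compound, reaction started with 50 nM quenched abasic DNA, progress taken from kinetic fluorescence.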
row,Compound,Potency
1,CC(C)[C@@]1(NC(=O)[C@@H]2C[C@@H]3c4cccc5[nH]cc(c45)C[C@H]3N(C)C2)O[C@@]2(O)C3CCCN3C(=O)[C@H](Cc3ccccc3)N2C1=O (some centres undefined),inactive
2,C[C@]12CC[C@H](O)CC1=CCC1C2CC[C@]2(C)C(=O)CC[C@@H]12 (some centres undefined),inactive
3,CCCN1CCc2cccc3c2C1Cc1ccc(O)c(O)c1-3 (centres undefined),inactive

# System: not listed separately
# Assay: qHTS for differential inhibitors of proliferation of Plasmodium falciparum line 7G8 (AID 1815);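 note: parasite growth measured after three days of incubation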; note: potency is the fitted concentration of half-maximal effect
# Conditions: Plasmodium falciparum 7G8 proliferation inhibition; series mostly up to 28.7 µM
row,Compound,Potency
1,CC(C)[C@@]1(NC(=O)[C@@H]2C[C@@H]3c4cccc5[nH]cc(c45)C[C@H]3N(C)C2)O[C@@]2(O)C3CCCN3C(=O)[C@H](Cc3ccccc3)N2C1=O (some centres undefined),316 nM (active)
2,C[C@]12CC[C@H](O)CC1=CCC1C2CC[C@]2(C)C(=O)CC[C@@H]12 (some centres undefined),inactive
3,CCCN1CCc2cccc3c2C1Cc1ccc(O)c(O)c1-3 (centres undefined),2240 nM (active)
4,CC(C)C[C@H]1C(=O)N2CCCC2[C@]2(O)O[C@](NC(=O)[C@@H]3C=C4c5cccc6[nH]c(Br)c(c56)C[C@H]4N(C)C3)(C(C)C)C(=O)N12 (some centres undefined),891 nM (active)

# System: not listed separately
# Assay: qHTS for differential inhibitors of proliferation of Plasmodium falciparum line GB4 (AID 1816);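 note: parasite growth measured after 72 h incubation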; note: potency is the fitted concentration of half-maximal effect
# Conditions: Potency: Plasmodium falciparum GB4 proliferation inhibition; series mostly up to 28.7 µM
row,Compound,Potency
1,CC(C)[C@@]1(NC(=O)[C@@H]2C[C@@H]3c4cccc5[nH]cc(c45)C[C@H]3N(C)C2)O[C@@]2(O)C3CCCN3C(=O)[C@H](Cc3ccccc3)N2C1=O (some centres undefined),1120 nM (active)
2,C[C@]12CC[C@H](O)CC1=CCC1C2CC[C@]2(C)C(=O)CC[C@@H]12 (some centres undefined),inactive
3,CCCN1CCc2cccc3c2C1Cc1ccc(O)c(O)c1-3 (centres undefined),2000 nM (active)
4,CC(C)C[C@H]1C(=O)N2CCCC2[C@]2(O)O[C@](NC(=O)[C@@H]3C=C4c5cccc6[nH]c(Br)c(c56)C[C@H]4N(C)C3)(C(C)C)C(=O)N12 (some centres undefined),1780 nM (active)

# System: not listed separately
# Assay: qHTS for differential inhibitors of proliferation of Plasmodium falciparum line 3D7 (AID 1876); note: potency is the fitted concentration of half-maximal effect
# Conditions: P. falciparum 3D7 proliferation inhibition; series mostly up to 28.7 µM
row,Compound,Potency
1,CC(C)[C@@]1(NC(=O)[C@@H]2C[C@@H]3c4cccc5[nH]cc(c45)C[C@H]3N(C)C2)O[C@@]2(O)C3CCCN3C(=O)[C@H](Cc3ccccc3)N2C1=O (some centres undefined),1000 nM (active)
2,C[C@]12CC[C@H](O)CC1=CCC1C2CC[C@]2(C)C(=O)CC[C@@H]12 (some centres undefined),inactive
3,CCCN1CCc2cccc3c2C1Cc1ccc(O)c(O)c1-3 (centres undefined),2510 nM (active)
4,CC(C)C[C@H]1C(=O)N2CCCC2[C@]2(O)O[C@](NC(=O)[C@@H]3C=C4c5cccc6[nH]c(Br)c(c56)C[C@H]4N(C)C3)(C(C)C)C(=O)N12 (some centres undefined),2000 nM (active)

# System: not listed separately
# Assay: qHTS for differential inhibitors of proliferation of Plasmodium falciparum line D10 (AID 1877);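 note: parasites grown with compound for 72 h before DNA staining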; note: potency is the fitted concentration of half-maximal effect
# Conditions: series mostly up to 28.7 µM
row,Compound,Potency
1,CC(C)[C@@]1(NC(=O)[C@@H]2C[C@@H]3c4cccc5[nH]cc(c45)C[C@H]3N(C)C2)O[C@@]2(O)C3CCCN3C(=O)[C@H](Cc3ccccc3)N2C1=O (some centres undefined),2240 nM (active)
2,C[C@]12CC[C@H](O)CC1=CCC1C2CC[C@]2(C)C(=O)CC[C@@H]12 (some centres undefined),inactive
3,CCCN1CCc2cccc3c2C1Cc1ccc(O)c(O)c1-3 (centres undefined),2510 nM (active)
4,CC(C)C[C@H]1C(=O)N2CCCC2[C@]2(O)O[C@](NC(=O)[C@@H]3C=C4c5cccc6[nH]c(Br)c(c56)C[C@H]4N(C)C3)(C(C)C)C(=O)N12 (some centres undefined),2510 nM (active)

# System: not listed separately
# Assay: qHTS for differential inhibitors of proliferation of Plasmodium falciparum line Dd2 (AID 1882); note: nearly all actives have a fitted effect of over 65% in size; note: potency is the fitted concentration of half-maximal effect
# Conditions: Potency: Plasmodium falciparum Dd2 proliferation inhibition; series mostly up to 28.7 µM
# Outline: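 Dd2-infected erythrocytes (0.3% parasitemia, 2.5% hematocrit final) incubated with compound 72 h at 37 C, 5% CO2; lysed with saponin/Triton buffer containing SYBR Green I, incubated overnight in the dark, then read by fluorescence (485/535 nm). Normalized to 0.29 uM artemisinin and DMSO.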
row,Compound,Potency
1,CC(C)[C@@]1(NC(=O)[C@@H]2C[C@@H]3c4cccc5[nH]cc(c45)C[C@H]3N(C)C2)O[C@@]2(O)C3CCCN3C(=O)[C@H](Cc3ccccc3)N2C1=O (some centres undefined),1410 nM (active)
2,C[C@]12CC[C@H](O)CC1=CCC1C2CC[C@]2(C)C(=O)CC[C@@H]12 (some centres undefined),inactive
3,CCCN1CCc2cccc3c2C1Cc1ccc(O)c(O)c1-3 (centres undefined),3160 nM (active)
4,CC(C)C[C@H]1C(=O)N2CCCC2[C@]2(O)O[C@](NC(=O)[C@@H]3C=C4c5cccc6[nH]c(Br)c(c56)C[C@H]4N(C)C3)(C(C)C)C(=O)N12 (some centres undefined),2000 nM (active)

# System: not listed separately
# Assay: qHTS for differential inhibitors of proliferation of Plasmodium falciparum line W2 (AID 1883);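 note: potency is the fitted concentration of half-maximal effect; parasites grown with compound for 72 h before lysis and staining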
# Conditions: Potency: Plasmodium falciparum W2 proliferation inhibition; series mostly up to 28.7 µM
row,Compound,Potency
1,CC(C)[C@@]1(NC(=O)[C@@H]2C[C@@H]3c4cccc5[nH]cc(c45)C[C@H]3N(C)C2)O[C@@]2(O)C3CCCN3C(=O)[C@H](Cc3ccccc3)N2C1=O (some centres undefined),891 nM (active)
2,CNCC[C@@H](Oc1ccc(C(F)(F)F)cc1)c1ccccc1,4470 nM (active)
3,CCCN1CCc2cccc3c2C1Cc1ccc(O)c(O)c1-3 (centres undefined),2000 nM (active)
4,CC(C)C[C@H]1C(=O)N2CCCC2[C@]2(O)O[C@](NC(=O)[C@@H]3C=C4c5cccc6[nH]c(Br)c(c56)C[C@H]4N(C)C3)(C(C)C)C(=O)N12 (some centres undefined),1260 nM (active)
